Nine molecules from PubChem BioAssay (NCI) can be followed below.

Compounds without any hit were thinned out: in the full panel of roughly 83,000, 20% have a hit.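 A percent growth of 40 corresponds to 60% growth inhibition; 0 means no net growth; -100 means all cells died. Active threshold: below 10.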 Unmarked numbers belong to inactive results. Calls of active or inactive are those of the source.

Assay in all cases: NCI-60 one-dose screen, 48 h (100 = growth as untreated, 0 = no growth, -100 = all killed)
For assay [1], the system named is RPMI-8226 leukemia. The following applies: 10 µM unless noted.
The test system of assay [2] is OVCAR-8 ovarian. Particulars: 10 µM unless noted.
For assay [3], the system named is OVCAR-5 ovarian. Particulars: 10 µM unless noted.
For assay [4], the system named is SK-OV-3 ovarian. Particulars: 10 µM unless noted.
Assay [5] relates to IGROV1 ovarian. The following applies: 10 µM unless noted.
Assay [6] has as its system OVCAR-3 ovarian. Particulars: 10 µM unless noted.
Assay [7] deals with HS 578T breast. Particulars: 10 µM unless noted.
For assay [8], the system named is NCI/ADR-RES ovarian. The following applies: 10 µM unless noted.
In assay [9] the test system is T-47D breast. The following applies: 10 µM unless noted.
Assay [10] relates to BT-549 breast. Particulars: 10 µM unless noted.
The test system of assay [11] is MDA-MB-435 melanoma. Particulars: 10 µM unless noted.
Assay [12] concerns SW-620 colon. Particulars: 10 µM unless noted.
For assay [13], the system named is MCF7 breast. The following applies: 10 µM.
Assay [14] relates to HCT-116 colon. The following applies: 10 µM unless noted.
Assay [15] concerns HCC-2998 colon. The following applies: 10 µM unless noted.
The test system of assay [16] is KM12 colon. The following applies: 10 µM unless noted.
In assay [17] the test system is OVCAR-4 ovarian. Particulars: 10 µM unless noted.

Consider `C=C(C)CCC(C)N1CCC(N2CCC(C(=O)NCCc3ccccc3)CC2)CC1` (stereo unspecified), for which the growth in assay [1] was 4.75% (active); in [2], 75.6%; in assay [3] it was 92.2%; in assay [4] it was 52.9%; in assay [5], 69.5%; in assay [6] it was -15.2% (active). For the same molecule, the growth was 56.6% in [7]; 59.9% in assay [8]; 60.9% in [9]; 64.5% in assay [10]; -18.5% (active) in assay [11]; 45.2% in [12]. Besides, the growth in assay [13] is 9.23% (active); in assay [14] it was 17.6%; in assay [15], 131%; in [16], 24.8%.

Take `CNCCNc1nc2ccccc2c2c(=O)c3cc(OC)ccc3sc12`: the growth in assay [1] was -17.2% (active); in [2], 26.3%; in assay [3] it was 70.8%; in assay [17] it was 29.7%; in assay [5], 42.8%; in [7], 56%. Also, the growth in assay [8] was 51.5%; in assay [9] it was -33.6% (active); in assay [10], 76.1%; in assay [11], -86.1% (active); in assay [12], -78.3% (active); in assay [13], -56.9% (active). Further, the growth in assay [14] was -82.3% (active); in assay [15] it was -68.7% (active); in [16], -75.7% (active).

On to `COc1ccc(Cn2c(Br)c3c(c2-c2cc(OC)c(OC)c(OC)c2)CCc2sc(NC(=O)c4ccc(OC)cc4)nc2-3)cc1`, for which the growth in [1] is 81.7%; in [2], 96%; in assay [3], 102%; in [4] it was 108%; in [5], 79.2%; in assay [6] it was 92.7%. Further, the growth in [7] was 83.7%; in assay [8], 89.2%; in [9] it was 77.3%; in assay [10], 96.1%; in [11] it was 99.5%; in [12] it was 96.2%. The growth in assay [13] was 91.5%; in assay [14], 90.8%; in assay [15] it was 108%; in assay [16], 94.2%.

Take `CC(=O)c1ccc(NC(=O)Nc2ccc(S(=O)(=O)Nc3ccc(Cl)nn3)cc2)cc1`: the growth was 108% in assay [1]; 98.7% in assay [2]; 95.3% in assay [3]; 110% in assay [17]; 99.5% in [5]; 98.4% in assay [7]. The growth in assay [8] is 103%; in assay [9], 101%; in [10] it was 107%; in assay [11], 107%; in assay [12] it was 104%; in assay [13], 99.1%. For the same molecule, the results for the growth in assay [14], in assay [15] and in assay [16] were 105%, 107% and 103%, respectively.

For the molecule `CCOC(=O)c1cc2c(n1Cc1cc(OC)c(OC)c(OC)c1)-c1oncc1CCC2`, the growth in assay [1] was 16.8%; in assay [2] it was 16.6%; in assay [3] it was 56.2%; in assay [4], 11.2%; in [5], 33.3%; in assay [6], -22% (active). Further, the growth in [7] is 18.2%; in assay [8], 3.55% (active); in [9], 74%; in assay [10], 31.9%; in assay [11], -53.9% (active); in assay [12] it was 21.5%. Besides, the growth in assay [13] was 7.45% (active); in [14], 8.98% (active); in assay [15], 17.2%; in assay [16], 28.4%.

On to `N#CC(C#N)=Cc1c(-c2ccccc2)[nH]c2ccccc12`, for which the growth in [1] is -24.8% (active); in assay [2], 32.4%; in [3], 75.3%; in assay [17], 65.7%; in assay [6], -27.5% (active); in assay [7] it was -1.19% (active). The growth in assay [8] is 16.2%; in assay [9], 38.6%; in [10], 56%; in assay [11], 7.52% (active); in [12], 21.1%; in assay [13], 15.7%. For the same molecule, the growth in assay [14] is 30.4%; in assay [15], 50.7%; in assay [16] it was 27.4%.

As for `O=C(Nc1ccccc1O)c1ccc(Oc2cccc(C(=O)Nc3ccccc3O)c2)cc1`, the growth in [1] is 8.97% (active); in [2] it was 16.7%; in assay [3] it was 50.7%; in assay [4] it was 26.6%; in assay [5], 18.6%; in [6], 27.3%. For the same molecule, the growth in [7] was 40.6%; in assay [8], 5.02% (active); in assay [9], 26.1%; in assay [10] it was 3.78% (active); in assay [11], 28.3%; in assay [12], 18.4%. Moreover, the growth in assay [13] is 11.3%; in assay [14], 9.66% (active); in assay [15], 21%; in [16], 15.8%.

Consider `CCCC(c1nnnn1C1CCCCC1)N1CCN(C(=O)c2ccco2)CC1` (stereo unspecified), for which the growth in [1] is 28.9%; in assay [2] it was 86.4%; in [3], 89.4%; in assay [4], 79.5%; in assay [5], 69.2%; in assay [6], 25.2%. Also, the growth was 60.7% in [7]; 46.1% in assay [8]; 92.9% in assay [9]; 58.9% in assay [10]; -21.7% (active) in assay [11]; 22.4% in [12]. Besides, the growth in assay [13] is 45.4%; in [14], 31.7%; in assay [15] it was 76.4%; in assay [16], 47.5%.

For `COc1cccc(-c2nn(C)c3sc(C(=O)NCCN4CCN(c5ccccc5F)CC4)cc23)c1`, the growth in [1] is -18.3% (active); in assay [2], 88%; in assay [3] it was 88.4%; in assay [4], 88.7%; in [5], 65.2%; in [6], 64.9%. Moreover, the growth in assay [7] is 63%; in [8], 84.9%; in [9] it was 57.4%; in assay [10], 90.8%; in [11] it was -55.7% (active); in assay [12], 74.6%. In addition, the growth in [13] was 15.1%; in [14], 33.5%; in [15], -41.1% (active); in assay [16] it was 54.2%.
